Source: PubChem BioAssay (EPA / NIEHS)
Results filed as inconclusive are left out. The source made the active and inactive calls. Rule for the calls: active = hit-call score of the fitted dose curve at least 0.9, where 1 is the maximum; inconclusive = response in the unintended direction; inactive = score below 0.9.

These compounds were tested on Cytochrome P450 2C9 (Homo sapiens) (UniProt P11712) (assay: CLD_CYP2C9_24hr: CellzDirect (CLD) Gene Expression Assay for xenobiotic metabolism (CYP2C9) at 24 hours (AID 2283688)).
Description: CLD_24hr is a cell-based, multiplexed-readout assay that uses hepatocyte, a human liver primary cell, with measurements taken at 24 hours after chemical dosing in a 96-well plate.CLD_CYP2C9_24hr is one of 16 assay component(s) measured or calculated from the CLD_24hr assay. It is designed to make measurements of mRNA induction, a form of inducible reporter, as detected with chemiluminescence signals by Quantitative Nuclease Protection Assay (qNPA) technology.Data from the assay component CLD_CYP2C9_24hr was analyzed at the endpoint, CLD_CYP2C9_24hr, in the positive analysis fitting direction relative to DMSO as the negative control and baseline of activity. Using a type of inducible reporter, gain-of-signal activity can be used to understand changes in the reporter gene as they relate to the gene CYP2C9. Furthermore, this assay endpoint can be referred to as a primary readout. To generalize the intended target to other relatable targets, this assay endpoint is annotated to the cyp intended target family, where subfamily is xenobiotic metabolism.
Human hepatocyte cultures were treated daily for two consecutive days with fresh dosing solutions containing appropriate concentrations of the 320 ToxCast chemicals (chemical identities were blinded to CellzDirect and other ToxCast collaborators), vehicle control (0.2% DMSO), and positive control inducers as summarized in Table 1. Due to the large number of treatment groups and chemicals examined, the ToxCast chemicals were divided into two groups (spanning two independent cultures of hepatocytes from separate donor preparations (Hu778: ToxCast plates 1 and 2; Hu776: ToxCast plates 3 and 4). Each preparation of human hepatocyte cultures was treated with respective vehicle control, medium only control, set of six positive controls/reference chemicals for the five hepatic receptor pathways, and a subset of eight of the ToxCast chemicals (indoxacarb, pyrithiobac-sodium, norflurazon, cyhalofop-butyl, methomyl, thiram, acetochlor, and propiconazole). These replicate data, coupled with internal replicates designed within the blinded ToxCast chemical library, provided additional data to evaluate interindividual differences between hepatocyte preparations and their potential impact on chemical profiles.Cell morphology and integrity were evaluated using phase-contrast microscopy as an indicator of hepatocyte cell health (Tyson & Green, 1987). Cultures for each treatment group (i.e., media, vehicle [0.2% DMSO], positive control inducers [multiple concentrations], and the ToxCast chemicals [multiple concentrations]) were observed and cell morphology was assessed relative to vehicle control cultures at each harvest time point (0, 6, 24, or 48 h). […] Images were evaluated at the conclusion of the study to assess changes in cell integrity and account for the effects of chemical exposure on uncharacteristic changes in concentration-dependent gene expression profiles. The results from these determinations of apparent cytotoxicity were annotated (yes/no) alongside the corresponding qNPA data for reference.At the conclusion of each treatment period, hepatocyte cultures (96-well) were washed with 1 volume of HBSS, lysed by addition of 25 ul ArrayPlate lysis buffer (HTG, Tucson, AZ), and 70 ul/well of Denaturation Oil, denatured by incubation at 95C for 10 min, and frozen at approximately -70C until analysis by nuclease protection assay (qNPA) (Roberts et al., 2007). For qNPA analysis, cell lysates were thawed at 50C for approximately 30 min, qNPA probes were added, and samples were incubated at 95C for 10 min to begin the detection process by denaturing the target RNA, dissociating the duplexes and secondary structure hybridization. At the conclusion of the hybridization period, S1 nuclease reagent was added to each sample to digest all nonprotected nucleotides at 50C for 60-90 min. […]

Row | Compound | outcome
1 | CCCN(CCC)c1c([N+](=O)[O-])cc(C(F)(F)F)cc1[N+](=O)[O-] | inactive
2 | CC1(C)C(C=C(Cl)Cl)C1C(=O)OC(C#N)c1ccc(F)c(Oc2ccccc2)c1 (stereo not given) | inactive
3 | CC(C)(C)C(O)/C(=C\c1ccc(Cl)cc1Cl)n1cncn1 (stereo not given) | inactive
4 | CN1CSC(=S)N(C)C1 | inactive
5 | CNC(=O)Oc1cccc(N=CN(C)C)c1 | inactive
6 | COP(=S)(OC)Oc1ccc([N+](=O)[O-])cc1 | inactive
7 | Clc1ccccc1-c1nnc(-c2ccccc2Cl)nn1 | inactive
8 | CCOCN(C(=O)CCl)c1c(C)cccc1CC | inactive
9 | O=[N+]([O-])c1c(Cl)c(Cl)c(Cl)c(Cl)c1Cl | inactive
10 | COC(=O)c1ccccc1S(=O)(=O)NC(=O)N(C)c1nc(C)nc(OC)n1 | inactive
11 | CCOC1Oc2ccc(OS(C)(=O)=O)cc2C1(C)C (stereo not given) | inactive
12 | O=S1OCC2C(CO1)C1(Cl)C(Cl)=C(Cl)C2(Cl)C1(Cl)Cl (stereo not given) | inactive
13 | CC(C)(C)C(O)C(Oc1ccc(Cl)cc1)n1cncn1 (stereo not given) | inactive
14 | CNC(=O)/C=C(\C)OP(=O)(OC)OC | inactive
15 | CCC(C)(NC(=O)c1cc(Cl)c(C)c(Cl)c1)C(=O)CCl (stereo not given) | inactive
16 | O=C(NC(=O)c1c(F)cccc1F)Nc1ccc(OC(F)(F)C(F)OC(F)(F)F)c(Cl)c1 (stereo not given) | inactive
17 | C#CCN1C(=O)COc2cc(F)c(N3C(=O)C4=C(CCCC4)C3=O)cc21 | inactive
18 | OCCOc1ccccc1 | inactive
19 | COC(=O)c1ccccc1CS(=O)(=O)NC(=O)Nc1nc(OC)cc(OC)n1 | inactive
20 | C[C@H]1[C@H](c2ccc(Cl)cc2)SC(=O)N1C(=O)NC1CCCCC1 | inactive
21 | COc1cc(OC)nc(NC(=O)NS(=O)(=O)c2cc(NC=O)ccc2C(=O)N(C)C)n1 | inactive
22 | COc1nn(CSP(=S)(OC)OC)c(=O)s1 | inactive
23 | CC(C)OC(=O)Nc1cccc(Cl)c1 | inactive
24 | CCOc1nc(NC)nc(NC(=O)NS(=O)(=O)c2ccccc2C(=O)OC)n1 | inactive
25 | Cc1[nH]c(=O)n(C(C)(C)C)c(=O)c1Cl | inactive
26 | Oc1ccc(Cl)cc1Cc1ccccc1 | inactive
27 | O=S(=O)(O)C(F)(F)C(F)(F)C(F)(F)C(F)(F)C(F)(F)C(F)(F)C(F)(F)C(F)(F)F | inactive
28 | CCC(C)(C)C(=O)OC1=C(c2ccc(Cl)cc2Cl)C(=O)OC12CCCCC2 | inactive
29 | O=C(O)CCCOc1ccc(Cl)cc1Cl | inactive
30 | ClC1C(Cl)C(Cl)C(Cl)C(Cl)C1Cl (stereo not given) | inactive
